SMILES strings stand for the structures. For some assays here: Measured potencies and affinities stand elsewhere.

Design in all cases: scale not given: direction of the effect not stated beside the values
Assay [1] addresses Protein translocase subunit SecA (Escherichia coli (strain K12)) (UniProt P10408). The assay can be described thus: Assay to Identify E. coli SecA ATPase Inhibitors. In kind it is functional. Particulars: 30 µM.
In assay [2] the target is T1, Ubiquitin-activating enzyme e1, putative (Leishmania donovani (strain BPK282A1)) (UniProt E9BSI1).
T1 sequence (whole entry): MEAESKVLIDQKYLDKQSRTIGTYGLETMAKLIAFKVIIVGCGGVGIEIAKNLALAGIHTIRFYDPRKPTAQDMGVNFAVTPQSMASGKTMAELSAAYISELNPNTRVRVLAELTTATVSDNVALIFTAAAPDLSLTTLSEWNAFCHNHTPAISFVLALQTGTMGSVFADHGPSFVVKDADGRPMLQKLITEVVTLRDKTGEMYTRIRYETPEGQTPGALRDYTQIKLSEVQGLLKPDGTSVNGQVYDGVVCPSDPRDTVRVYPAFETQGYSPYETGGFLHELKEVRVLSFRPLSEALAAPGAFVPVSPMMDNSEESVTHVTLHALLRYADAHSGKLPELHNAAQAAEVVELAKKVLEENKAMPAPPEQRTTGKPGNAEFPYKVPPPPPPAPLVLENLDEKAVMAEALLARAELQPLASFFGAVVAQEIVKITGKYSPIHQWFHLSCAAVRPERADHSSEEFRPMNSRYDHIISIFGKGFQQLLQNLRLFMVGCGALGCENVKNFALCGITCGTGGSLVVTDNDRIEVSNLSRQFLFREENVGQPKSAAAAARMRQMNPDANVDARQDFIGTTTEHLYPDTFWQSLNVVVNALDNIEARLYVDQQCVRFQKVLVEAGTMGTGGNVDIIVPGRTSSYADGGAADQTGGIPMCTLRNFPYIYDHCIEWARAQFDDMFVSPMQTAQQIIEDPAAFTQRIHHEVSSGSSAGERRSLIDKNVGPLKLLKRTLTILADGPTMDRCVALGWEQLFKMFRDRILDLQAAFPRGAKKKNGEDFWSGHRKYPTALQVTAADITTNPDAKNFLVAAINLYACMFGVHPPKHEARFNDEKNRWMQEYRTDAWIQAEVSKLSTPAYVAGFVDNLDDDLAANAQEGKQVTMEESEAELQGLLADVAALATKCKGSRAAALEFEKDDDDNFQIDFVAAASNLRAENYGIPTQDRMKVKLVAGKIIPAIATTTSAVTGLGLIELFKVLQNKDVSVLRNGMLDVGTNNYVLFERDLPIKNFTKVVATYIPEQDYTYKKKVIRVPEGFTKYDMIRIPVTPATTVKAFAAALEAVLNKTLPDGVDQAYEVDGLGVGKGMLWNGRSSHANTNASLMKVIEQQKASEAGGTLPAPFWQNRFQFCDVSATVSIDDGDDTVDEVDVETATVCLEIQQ
The assay can be described thus: Leishmania donovani Ubiquitin Activating Enzyme (LdE1). In kind it is functional. The note with it: 30 µM.

In assay [3] the target is Sialic acid-binding Ig-like lectin 9 (Homo sapiens) (UniProt Q9Y336). The assay can be described thus: Hs-Siglec9 ALPHAscreen SOP 20170721. Particulars: 10 µM.
Assay [4] deals with Trypanosoma cruzi. Description: Trypanosoma cruzi phosphomannomutase and mannose-1-phosphate guanylyltransferase assay. It counts as functional. The note with it: 10 µM.
The target in assay [5] is T2, Arginase-2, mitochondrial (Homo sapiens) (UniProt P78540).
T2 sequence (whole entry): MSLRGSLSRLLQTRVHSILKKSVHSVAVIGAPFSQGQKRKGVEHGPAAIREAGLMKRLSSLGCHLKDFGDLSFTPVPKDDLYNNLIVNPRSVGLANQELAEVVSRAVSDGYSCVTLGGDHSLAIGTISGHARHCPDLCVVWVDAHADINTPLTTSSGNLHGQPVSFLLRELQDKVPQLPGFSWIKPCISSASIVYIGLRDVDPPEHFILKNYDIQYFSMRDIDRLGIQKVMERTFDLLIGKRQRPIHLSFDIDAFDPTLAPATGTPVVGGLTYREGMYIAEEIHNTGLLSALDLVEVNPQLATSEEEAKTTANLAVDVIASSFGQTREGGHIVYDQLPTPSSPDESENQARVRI
The assay can be described thus: in vitro enzyme assay to detect the production of urea directly proportional to the activity of Arginase II. Further: in the data most compounds retested in dose-response had high values. It counts as functional. Particulars: 33.3 µM.

For assay [6], the target named is T3, Proteasome subunit beta (Trypanosoma cruzi) (UniProt O96673).
T3 sequence (whole entry): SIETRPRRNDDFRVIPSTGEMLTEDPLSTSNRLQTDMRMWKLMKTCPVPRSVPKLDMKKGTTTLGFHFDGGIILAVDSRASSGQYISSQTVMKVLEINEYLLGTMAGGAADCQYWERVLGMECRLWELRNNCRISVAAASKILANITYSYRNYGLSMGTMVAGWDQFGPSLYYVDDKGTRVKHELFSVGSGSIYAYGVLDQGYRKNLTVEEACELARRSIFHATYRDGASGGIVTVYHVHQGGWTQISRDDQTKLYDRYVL
Description: Trypanosoma cruzi proteasome chymotrypsin-like activity (TcProtChymo) assay. Further: in the data most compounds retested in dose-response had high values. In kind it is functional. Particulars: 9.37 µM.

For assay [7], the species on record is Homo sapiens. The assay can be described thus: To identify inhibition of the IFN signalling (Jak-Stat) pathway via expression of an eGFP reporter gene under the control of an IFN-stimulated response element (ISRE) containing MxA promoter. In kind it is functional. The note with it: 30 µM.
The target of assay [8] is T4, Tyrosyl-tRNA synthetase, putative (Trypanosoma cruzi (strain CL Brener)) (UniProt Q4DSP6).
T4 sequence (whole entry): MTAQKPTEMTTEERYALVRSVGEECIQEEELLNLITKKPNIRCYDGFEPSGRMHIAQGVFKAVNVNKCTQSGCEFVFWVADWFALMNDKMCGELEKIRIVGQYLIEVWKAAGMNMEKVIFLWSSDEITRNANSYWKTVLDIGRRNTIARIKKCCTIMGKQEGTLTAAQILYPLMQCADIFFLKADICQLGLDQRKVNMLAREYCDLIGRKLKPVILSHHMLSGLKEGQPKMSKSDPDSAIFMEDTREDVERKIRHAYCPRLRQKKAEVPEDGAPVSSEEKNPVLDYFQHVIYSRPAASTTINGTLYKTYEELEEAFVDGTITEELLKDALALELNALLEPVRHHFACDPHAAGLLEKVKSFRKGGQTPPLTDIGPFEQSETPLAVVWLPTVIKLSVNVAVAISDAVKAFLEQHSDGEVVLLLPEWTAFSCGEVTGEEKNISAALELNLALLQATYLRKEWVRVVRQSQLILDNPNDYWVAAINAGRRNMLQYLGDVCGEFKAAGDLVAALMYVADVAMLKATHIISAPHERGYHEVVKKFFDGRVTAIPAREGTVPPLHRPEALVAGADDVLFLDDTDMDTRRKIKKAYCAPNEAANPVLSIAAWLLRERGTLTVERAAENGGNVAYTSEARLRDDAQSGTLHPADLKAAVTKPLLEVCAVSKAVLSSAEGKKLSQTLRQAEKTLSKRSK
The assay can be described thus: Trypanosoma cruzi tyrosyl tRNA synthetase (TcYRS) _High Tyrosine SOP. Further: in the data most compounds retested in dose-response had high values. It counts as functional. Particulars: 30 µM.

Assay [9] concerns the target T4, Tyrosyl-tRNA synthetase, putative (Trypanosoma cruzi (strain CL Brener)). Description: Trypanosoma cruzi tyrosyl tRNA synthetase (TcYRS) SOP. It counts as functional. Particulars: 30 µM.
Assay [10] has as its target Chromo domain-containing protein 1 (Saccharomyces cerevisiae (strain ATCC 204508 / S288c) (Baker's yeast)) (UniProt P32657). Description: ScCHD-1 Enzyme Inhibition Assay. Further: in the data most compounds retested in dose-response had high values. The note with it: 30 µM. It counts as functional.

Chain of Sialic acid-binding Ig-like lectin 9 (Homo sapiens) (Q9Y336 whole entry): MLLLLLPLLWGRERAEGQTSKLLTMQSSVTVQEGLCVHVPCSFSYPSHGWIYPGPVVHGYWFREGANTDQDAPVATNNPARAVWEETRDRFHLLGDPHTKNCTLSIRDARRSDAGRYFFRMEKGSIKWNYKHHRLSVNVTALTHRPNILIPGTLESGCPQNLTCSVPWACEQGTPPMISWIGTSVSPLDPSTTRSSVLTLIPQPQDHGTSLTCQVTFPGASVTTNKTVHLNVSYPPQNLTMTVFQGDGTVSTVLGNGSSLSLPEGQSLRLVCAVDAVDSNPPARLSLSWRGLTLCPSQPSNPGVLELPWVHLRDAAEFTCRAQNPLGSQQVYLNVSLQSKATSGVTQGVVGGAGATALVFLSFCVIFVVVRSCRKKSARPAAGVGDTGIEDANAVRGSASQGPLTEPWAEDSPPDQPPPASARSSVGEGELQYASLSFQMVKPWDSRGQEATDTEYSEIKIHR
Chain of Chromo domain-containing protein 1 (Saccharomyces cerevisiae (strain ATCC 204508 / S288c) (Baker's yeast)) (P32657 whole entry, the tested form may be a part): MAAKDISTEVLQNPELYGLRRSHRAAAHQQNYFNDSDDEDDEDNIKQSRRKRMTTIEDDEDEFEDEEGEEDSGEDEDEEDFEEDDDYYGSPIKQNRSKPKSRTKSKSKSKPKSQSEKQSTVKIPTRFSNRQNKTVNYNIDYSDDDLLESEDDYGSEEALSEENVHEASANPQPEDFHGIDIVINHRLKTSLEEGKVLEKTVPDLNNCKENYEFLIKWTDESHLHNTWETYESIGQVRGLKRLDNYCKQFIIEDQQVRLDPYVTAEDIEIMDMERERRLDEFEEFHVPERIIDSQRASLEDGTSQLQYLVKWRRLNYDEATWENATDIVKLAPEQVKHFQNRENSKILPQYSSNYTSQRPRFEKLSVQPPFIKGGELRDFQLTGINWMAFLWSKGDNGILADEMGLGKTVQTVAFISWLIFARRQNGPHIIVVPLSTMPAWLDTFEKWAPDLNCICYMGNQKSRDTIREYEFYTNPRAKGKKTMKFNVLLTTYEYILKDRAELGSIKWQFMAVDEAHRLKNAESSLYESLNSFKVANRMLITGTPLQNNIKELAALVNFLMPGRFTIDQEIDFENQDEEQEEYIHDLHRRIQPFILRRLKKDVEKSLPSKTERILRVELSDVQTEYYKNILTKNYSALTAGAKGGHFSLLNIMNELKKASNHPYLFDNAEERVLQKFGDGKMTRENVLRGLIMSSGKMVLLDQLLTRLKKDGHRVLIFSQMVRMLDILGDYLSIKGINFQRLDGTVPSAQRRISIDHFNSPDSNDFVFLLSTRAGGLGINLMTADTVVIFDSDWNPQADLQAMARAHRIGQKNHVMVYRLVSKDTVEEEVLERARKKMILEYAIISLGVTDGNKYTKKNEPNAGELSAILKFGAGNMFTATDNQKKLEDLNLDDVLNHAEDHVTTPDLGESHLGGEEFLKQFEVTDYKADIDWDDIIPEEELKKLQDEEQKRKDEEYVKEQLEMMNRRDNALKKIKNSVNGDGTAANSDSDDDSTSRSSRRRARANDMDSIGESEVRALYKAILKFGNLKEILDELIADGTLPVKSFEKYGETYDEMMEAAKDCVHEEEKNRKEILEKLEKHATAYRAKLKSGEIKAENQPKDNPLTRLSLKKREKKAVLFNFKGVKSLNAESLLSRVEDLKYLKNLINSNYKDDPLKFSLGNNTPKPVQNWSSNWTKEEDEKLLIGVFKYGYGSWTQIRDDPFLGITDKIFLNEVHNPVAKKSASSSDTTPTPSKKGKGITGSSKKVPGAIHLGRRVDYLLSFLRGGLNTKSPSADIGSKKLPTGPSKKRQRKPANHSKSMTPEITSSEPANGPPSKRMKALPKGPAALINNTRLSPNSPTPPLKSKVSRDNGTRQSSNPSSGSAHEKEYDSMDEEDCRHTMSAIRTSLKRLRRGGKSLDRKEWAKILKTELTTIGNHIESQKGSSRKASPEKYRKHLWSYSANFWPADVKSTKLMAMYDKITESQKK
Chain of Protein translocase subunit SecA (Escherichia coli (strain K12)) (P10408 whole entry): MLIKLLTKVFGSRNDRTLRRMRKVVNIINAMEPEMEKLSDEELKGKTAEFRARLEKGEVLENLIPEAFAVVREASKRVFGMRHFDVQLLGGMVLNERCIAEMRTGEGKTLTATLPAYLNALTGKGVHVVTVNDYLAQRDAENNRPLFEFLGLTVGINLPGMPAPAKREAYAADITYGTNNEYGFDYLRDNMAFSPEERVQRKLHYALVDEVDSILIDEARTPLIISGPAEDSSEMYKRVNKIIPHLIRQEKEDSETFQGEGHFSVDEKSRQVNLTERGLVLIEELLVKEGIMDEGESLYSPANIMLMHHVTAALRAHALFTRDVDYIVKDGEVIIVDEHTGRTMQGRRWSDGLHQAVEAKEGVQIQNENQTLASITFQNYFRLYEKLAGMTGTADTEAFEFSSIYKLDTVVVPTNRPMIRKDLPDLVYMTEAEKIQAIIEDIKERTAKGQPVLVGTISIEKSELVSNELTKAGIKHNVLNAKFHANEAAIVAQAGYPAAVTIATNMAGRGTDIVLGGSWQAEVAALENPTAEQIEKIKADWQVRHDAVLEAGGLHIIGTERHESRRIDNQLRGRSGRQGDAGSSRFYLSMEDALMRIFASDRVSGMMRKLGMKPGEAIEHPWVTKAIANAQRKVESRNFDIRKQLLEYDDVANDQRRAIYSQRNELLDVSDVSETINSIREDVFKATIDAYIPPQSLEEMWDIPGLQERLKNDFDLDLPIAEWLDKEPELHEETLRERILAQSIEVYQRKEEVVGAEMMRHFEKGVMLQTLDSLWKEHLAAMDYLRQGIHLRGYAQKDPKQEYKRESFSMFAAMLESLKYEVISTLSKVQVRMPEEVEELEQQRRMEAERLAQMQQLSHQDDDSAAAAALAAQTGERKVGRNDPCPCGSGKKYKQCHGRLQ

In the case of `CCCn1[nH]cc/c1=N\C(=O)CN1CCc2cnc(CC)nc2C1`, the Percent Effect in assay [1] was 0.849%; in assay [2] it was 0%; in assay [3] it was 1.8%; in assay [4] it was -2.61%; in assay [5] it was 9.76%; in [6] it was 2.29%. Further, the Percent Effect came to 3.62% in [7], 11.1% in assay [8], 7.69% in assay [9] and 5.4% in [10].

Take `CCc1ncc2c(n1)CN(CC(=O)Nc1nnc(C)s1)CC2`: the Percent Effect was -2.11% in assay [1]; 5.33% in assay [2]; 0.404% in assay [3]; -4.22% in assay [4]; 5.32% in assay [5]; 8.4% in assay [6]. For the same compound, the Percent Effect in assay [7] is -8.8%; in [8], 6.84%; in assay [9], 10.3%; in [10], -13.6%.

For `CCN(CC)C(=O)C(c1ccccc1)N1CCn2c(C)nnc2C1` (stereo not given), the Percent Effect in [1] is -4.22%; in assay [2], 17.9%; in assay [3], 9.65%; in assay [4] it was 7.61%; in assay [5], 0.82%; in [6] it was 8.45%. Also, the Percent Effect in [7] is 10.3%; in assay [8], 7.18%; in assay [9] it was 22.9%; in [10], -4.71%.

Regarding `CN(C)CC(=O)N1CCC2(CC1)COC(COc1ccccn1)C2` (stereo not given), the Percent Effect is -4.97% in assay [1]; 6.49% in [2]; -5.49% in [3]; 2.82% in assay [4]; -4.86% in assay [5]; 12.3% in assay [6]. Also, the Percent Effect is -11.4% in assay [7], 5.79% in assay [8], 12.8% in assay [9] and -0.892% in assay [10].

On to `CCCN1CCCn2nc(CNS(=O)(=O)c3cccc(C#N)c3)cc2C1`, for which the Percent Effect in assay [1] was -7.29%; in [2] it was 8.11%; in assay [3], 11.2%; in [4] it was 1.84%; in assay [5] it was 2.45%; in assay [6], 19.4%. The Percent Effect came to 9.83% in [7], 6.92% in assay [8], 21.9% in assay [9] and 95% in assay [10].

For `COCc1nc(C(=O)N2CCCC(n3cccn3)C2)cs1` (stereo not given), the Percent Effect in [1] is -1.77%; in assay [2], 13%; in assay [3], 6.57%; in assay [4], -4.29%; in [5], 2.25%; in assay [6], 8.6%. The Percent Effect in assay [7] is -4.23%; in assay [8] it was 2.94%; in assay [9], 16.5%; in assay [10], -6.38%.

With `CCOC(=O)N1CCN(C(=O)c2sc(-c3ccc(F)cc3)nc2C)CC1`, the Percent Effect in assay [1] is -7.21%; in [2] it was 5.41%; in assay [3] it was 8.85%; in assay [4], -1.65%; in assay [5], 1.05%; in assay [6], 17.5%. Also, the Percent Effect in assay [7] was 1.22%; in assay [8] it was 4.79%; in [9], 12.2%; in assay [10], -3.55%.

Turning to `CCS(=O)(=O)c1ncc(CN(C)Cc2ccccn2)n1CCOC`, the Percent Effect in assay [1] was -6.13%; in [2] it was 5.41%; in assay [3] it was 13.7%; in assay [4], 5.33%; in assay [5], 2.45%; in assay [6], 5.65%. Also, the Percent Effect in [7] is 3.71%; in [8], 4.79%; in [9] it was 14.6%; in assay [10], -2.76%.

`O=C(NC[C@]1(O)CN(Cc2ccccc2F)C[C@H]1O)c1ccccn1`: the Percent Effect was -1.11% in [1]; 12% in [2]; -1.14% in assay [3]; -2.37% in assay [4]; 1.33% in [5]; 10.5% in assay [6]. Further, the Percent Effect in assay [7] is 6.15%; in assay [8], 4.23%; in [9], 15%; in assay [10], -24.1%.

As to `Cc1cnn(CC2CCCN2C(=O)c2ccc(C(N)=O)cn2)c1` (stereo not given), the Percent Effect in [1] is -5%; in [2] it was 15.4%; in [3], 2.02%; in assay [4], 5.92%; in assay [5] it was 2.05%; in [6] it was 9.47%. Further, the Percent Effect in assay [7] is 12.1%; in [8] it was 0.478%; in assay [9], 13.2%; in [10], -6.88%.

Take `CC(NC(=O)CN(C)S(C)(=O)=O)c1nnc2n1CCCCC2` (stereo not given): the Percent Effect is 1.95% in assay [1]; 13% in [2]; 1.1% in [3]; -4.48% in [4]; -15% in assay [5]; 17.2% in [6]. Also, the Percent Effect in assay [7] is 26.4%; in [8], -0.98%; in [9], 4.71%; in assay [10], -8.79%.
